A selection: hits, their analogues and other compounds. The true share with any hit is near 6.1%.
Gal4-VP16 FLuc: inhibits Gal4-VP16 luciferase reporter, ROR gamma counter-screen | Drosophila S2 Gal4-VP16 UAS-luciferase, luminescence, 20 h | Potency, µM (titrated, usually from 53.6 µM), inactives show at the top dose activity, negative = inhibition, usual class: inhibitors | 3.5% of 310,000 active | AID 2546;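 also: Gal4-VP16 expression switched on by copper sulfate through the metallothionein promoter; % is scaled to controls: 0 for no effect and ±100 for the full control effect; nearly all actives have a fitted effect of over 50% in size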
TGFb SMAD3 inh: blocks TGF-b signaling | AID 588855 | Potency, µM (series often up to 46.1 µM), for the others: at the top dose activity, negative = inhibition, actives largely listed as inhibitors | 1.2% of 410,000 active | HepG2 CAGA-GFP TGF-b/SMAD3 reporter, GFP fluorescence, 18 h; TGF-beta stimulated, 500 pg/mL final; also: % is scaled to controls: 0 for no effect and ±100 for the full control effect; nearly all actives have a fitted effect of over 65% in size
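Inhibition of TGF-beta-driven CAGA-GFP reporter expression in HEPG2 cells is measured by cellular GFP fluorescence after 18 h stimulation with 500 pg/mL recombinant TGF-beta in 1% FBS medium at 37 degrees C.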
ATXN2 expr inh: ATXN2 expression inhibition; Potency, µM (series often up to 57 µM), for the others: at the top dose activity change, negative = inhibition, most hits filed as inhibitors; AID 1745845; 0.72% of 360,000 active; HEK-293 ATXN2-luciferase reporter, luminescence, 24 h; also: % is scaled to controls: 0 for no effect and ±100 for the full control effect; nearly all actives have a fitted effect of over 55% in size
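qHTS (up to 57 uM final) was run with 24 h compound exposure of reporter cells at 37 °C. Each well was multiplexed: SteadyGlo luminescence measured ATXN2-luciferase expression after a fluorogenic Gly-Phe-AFC viability readout (25 uM final).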
HepG2 tox: kills HepG2 cells in TGF-b inhibitor counter-screen. HepG2 CAGA-GFP viability, ATP luminescence, 18 h. Potency, µM (doses to about 46.1 µM), without a hit: top-dose activity change, negative = cytotoxicity, hits mostly cytotoxic. 0.76% of 410,000 active. AID 588856
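CellTiter-Glo luminescence gave cytotoxicity after 18 hours at 37 degrees C. The cells were HepG2 CAGA-GFP in 1% FBS DMEM, stimulated with 500 pg/mL TGF-beta after compound addition. %Activity was normalised to no-cell wells (complete cell-killing) and DMSO (no toxicity), and curves were fitted and classified.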
ATXN viability: cell viability loss in ATXN counter-screen. S2 cells (HEK-293 line with an ATXN2-luciferase reporter) viability, CellTiter-Fluor protease fluorescence, 24 h. Potency, µM (series often up to 56.7 µM), hits mostly cytotoxic. 0.49% of 400,000 active; also: nearly all actives have a fitted effect of over 40% in size
RORgamma inh: blocks mouse ROR gamma transcriptional activity; P51450; Drosophila S2 Gal4-RORgamma UAS-luciferase reporter, 20 h; Potency, µM (highest dose often 53.6 µM), inactives show at the top dose activity change, negative = inhibition, most hits filed as inhibitors; 5.4% of 310,000 active; AID 2551; also: % is scaled to controls: 0 for no effect and ±100 for the full control effect; nearly all actives have a fitted effect of over 60% in size
Target sequence (P51450 whole entry, looked up, the tested form may be a part): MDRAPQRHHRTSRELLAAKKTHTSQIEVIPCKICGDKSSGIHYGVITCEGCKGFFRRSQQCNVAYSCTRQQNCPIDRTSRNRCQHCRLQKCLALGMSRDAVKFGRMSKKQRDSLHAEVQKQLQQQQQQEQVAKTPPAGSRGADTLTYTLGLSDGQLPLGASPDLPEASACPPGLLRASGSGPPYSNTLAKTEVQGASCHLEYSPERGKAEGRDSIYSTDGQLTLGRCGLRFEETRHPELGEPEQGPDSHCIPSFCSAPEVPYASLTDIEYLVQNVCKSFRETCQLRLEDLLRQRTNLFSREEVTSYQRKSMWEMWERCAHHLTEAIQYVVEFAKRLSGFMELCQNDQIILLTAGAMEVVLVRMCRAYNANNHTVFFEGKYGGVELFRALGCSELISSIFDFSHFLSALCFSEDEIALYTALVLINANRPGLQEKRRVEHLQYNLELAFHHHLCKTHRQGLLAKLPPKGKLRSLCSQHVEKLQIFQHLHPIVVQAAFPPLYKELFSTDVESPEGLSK
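A Gal4/UAS one-hybrid system in insect cells: metallothionein-promoter Gal4–ROR gamma fusion plus Photinus luciferase reporter. Copper sulfate 700 uM final, 20 hr ambient incubation, luminescent detection after 10 min with reagent.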
* marks the source's active call; other numbers are inactive results; i = inactive; ? = inconclusive; / = no result given; [ ] = another dose, or the depositor's remark. Calls follow the shape of the dose curve; as a rule, active = well fitted curve in the direction sought with a large enough effect; inconclusive = small, poorly fitted or top-dose-only effect, or another doubt; inactive = no such curve, though single readings can be large; an effect the other way counts as inactive or inconclusive. Potency is read from the fitted curve at half-maximal effect.

SMILES	Gal4-VP16 FLuc	TGFb SMAD3 inh	ATXN2 expr inh	HepG2 tox	ATXN viability	RORgamma inh
CCNc1nc(SC(C(C)=O)C(C)=O)nc(N(C)C)n1	-27%	11%	-3%	13%	i	5µM*
OC[C@H]1O[C@@H](Oc2ccc(O)cc2)[C@H](O)[C@@H](O)[C@H]1O	/	/	9%	/	/	/
O=[N+]([O-])c1cccc(N/N=C/c2cc([N+](=O)[O-])ccc2O)c1	-10%	-3%	45%[11.3 µM]	1%	i	-35%
CCC(=O)N[C@@H]1c2ccccc2C2(CCN(Cc3cnc(N(C)C)s3)CC2)[C@H]1OC	/	/	/	/	i	/
CCn1c(SCC(=O)N/N=C/C=C/c2ccco2)nc2ccccc21	16µM*	?	7%	-26%	i	?
c1ccc(-c2nc(-c3ccccc3)c(NC3CCCCC3)o2)cc1	1%	/	/	/	/	-1%
O=c1oc(-c2ccccc2)cc(Cl)c1Cl	10µM*	11µM*	?	-97%	/	11µM*
Cc1ccc(Cn2cc3c(n2)-c2c(oc(C(=O)Nc4ccc(F)cc4F)c2C)CC3)cc1	/	0%	/	-1%	/	/
COc1ccc(CNC(=O)CCc2c(C)c3ccc(OC)c(C)c3oc2=O)cc1OC	/	-2%	11%	-2%	i	/
COc1ccc(-c2nc(CSCC(=O)N3CCN(c4cc(Cl)ccc4C)CC3)c(C)o2)cc1	/	18µM*	/	-34%	/	/
COc1ccc(C2CC(c3ccccc3)n3nc(NC(=O)c4cccs4)nc3N2)cc1 (centres undefined)	5µM*	7%	-7%	-16%	i	3.5µM*
Cc1[nH]n(C(N)=S)c(=O)c1N=Nc1cc(C(F)(F)F)ccc1Cl	?	18%	-8%	-2%	i	0.56µM*
Cc1ccc(C(c2nnnn2CCc2ccccc2)N2CCSCC2)cc1 (centres undefined)	-3%	6%	2%	1%	i	25%
O=C(c1ccccc1)c1cc(Cl)ccc1N1C(=O)C=CC1=O	16µM*	?	-17%	-88%	?	?
COc1ccccc1C(=O)NNC(=O)c1cccc(O)c1	?	12%	/	-26%	i	?
Cc1c(C(=O)NCC(C)(C)N2CCOCC2)cnn1-c1ncc2c(n1)-c1ccccc1CC2	/	/	/	/	i	/
Cn1c(=O)cc(SCC(=O)NCCc2ccc(Cl)cc2)c2cc(Cl)ccc21	/	-1%	-8%	-1%	i	/
C=CCN1C(=O)/C(=c2\sc3nc(=O)c(Cc4ccccc4Cl)nn3c2=O)c2ccccc21	?	0%	-8%	35%	i	13µM*
Cc1ccc(-c2c(C)n3c4c(=O)n(C)c(=O)n(C)c4nc3n2CCCO)cc1	/	?	25µM*	-36%	28µM*	/
CC1=C(C(N)=O)C(c2cccc(C)c2)n2nc(-c3ccc(Cl)cc3)nc2N1 (centres undefined)	/	-24%	/	-28%	/	/
O=C(NC(=S)Nc1ccc(O)cc1)c1ccccc1Cl	-17%	2%	43%	-30%	i	-41%
Cc1onc(-c2ccccc2)c1-c1n[nH]c(=S)n1-c1ccccc1Cl	16µM*	6%	-8%	4%	i	4.5µM*
Nc1ccc(C(=O)N/N=C/c2cn(Cc3cccc(F)c3)c3ccccc23)cc1	?	1.3µM*	-31%	-1%	i	?
CCOc1ccccc1-c1nc(C(N)=O)c2c(n1)n(-c1ccc3c(c1)OCO3)c(=O)n2C	/	5%	2%	-6%	i	/
COc1ccc(C2NCCc3c2[nH]c2ccccc32)cc1COc1ccc(F)cc1 (centres undefined)	8.9µM*	?	28µM*	11µM*	32µM*	10µM*
SMILES	Gal4-VP16 FLuc	TGFb SMAD3 inh	ATXN2 expr inh	HepG2 tox	ATXN viability	RORgamma inh
CC1CN(C(=O)N2CCC(C(=O)NCCCc3ccccc3)CC2)c2ccccc2O1 (centres undefined)	/	-27%	/	-12%	/	/
Cc1ccc(/C=C2/C(=O)C3(C)CCC2C3(C)C)cc1 (centres undefined)	-1%	/	/	/	/	3%
Cc1ccc(C)c(Cn2c3ccccc3c3cnn(CC(=O)NC(C)CCc4ccccc4)c(=O)c32)c1 (centres undefined)	/	-1%	/	0%	/	/
CC(C)(C)c1ccc(C(=O)NNc2ncnc3c2cnn3-c2ccccc2)cc1	/	-2%	-10%	-1%	i	/
COc1ccc(CN(Cc2nc3ccccc3c(=O)[nH]2)C(=O)C(C)(C)C)cc1	-5%	1%	3%	-10%	i	13µM*
CCCc1nnc(NC(=S)Nc2ccccc2)s1	0.63µM*	1%	43%	-30%	i	0.63µM*
C/C(=N\NC(=S)NCc1ccccc1)c1ccc(C)o1	7.1µM*	-15%	-2%	-13%	i	2.2µM*
Cc1cc(NC(=O)c2cc3cccc([N+](=O)[O-])c3[nH]2)ccc1F	1%	?	17%	-3%	i	35%
Oc1ccc(/C=N/Nc2nccnc2Cl)c(O)c1	16µM*	2%	?	-19%	?	?
CCC(C)c1ccc(OCC(=O)NNC(=O)C2CCCCC2)cc1 (centres undefined)	-3%	-14%	-1%	-7%	i	17%
Cc1cc(Sc2ncnc(N)c2[N+](=O)[O-])ncn1	4.5µM*	?	?	-103%	?	3.5µM*
C=C1C=C(C(F)F)n2ncc(C(=O)NCCc3ccc(Cl)cc3)c2N1	/	-18%	/	-25%	/	/
CCNC(=S)N/N=C(\C)c1cccc([N+](=O)[O-])c1	4.5µM*	4%	-18%	4%	i	4µM*
CCC(=O)N1CCc2cc(CNS(=O)(=O)c3ccccc3F)ccc21	/	1%	/	-17%	/	/
CC(C)OC(=O)CC1C(=O)NCCN1C(=S)NC(=O)c1cccs1 (centres undefined)	11µM*	-2%	-2%	-3%	i	2.5µM*
O=C1N[C@@H](Cc2ccccc2)C(=O)N2[C@@H]3N(S(=O)(=O)c4ccccc4)c4ccccc4[C@]3(Br)C[C@@H]12	/	1%	-27%	-14%	i	/
Cc1ccc2c(c1)/C(=N/OS(=O)(=O)c1ccccc1)CCS2	/	?	3%	3%	i	/
Cc1ccc(NC(=O)CN2C(=O)COc3ccc(S(=O)(=O)N4CCCCCC4)cc32)cc1C	/	?	/	-43%	/	/
O=C(CSc1nccn1Cc1ccc(Cl)cc1)NC1CCCC1	/	-24%	/	-26%	/	/
CC(C)CC(N)c1csc(Nc2ccc(C(F)(F)F)cn2)n1 (centres undefined)	/	?	?	18µM*	?	/
CCOC(=O)c1csc(NC(=O)c2ccccc2)n1	-3%	-1%	36%	-17%	i	?
Cn1cc(CNCc2ccc(OC(F)(F)F)cc2)c(-c2ccc3c(c2)OCCO3)n1	3.5µM*	?	/	-52%	?	10µM*
COC(=O)c1ccc(COc2ccc(Cl)cc2)o1	0%	12%	/	3%	i	32%
